# A selection: hits, their analogues and other compounds. The true share with any hit is near 9.4%.
# Pf growth 96h – inhibits malaria parasite growth, 96 h | P. falciparum luciferase reporter growth, 96 h | Potency, µM (titrated, usually from 28.7 µM), for the others: at the top dose activity change, negative = inhibition, hits mostly inhibitors | actives 6.9% (n = 320,000); also: % is scaled to controls: 0 for no effect and ±100 for the full control effect
#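 Two-generation exposure (96 h) targets delayed-death phenotype. Reporter parasites carrying integrated firefly luciferase, in red cells at 2% hematocrit and 0.05% parasitemia final, kept at 37 C, 5% CO2; luminescence loss indicates inhibition.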
# AMA1 RON2 block – AMA1-RON2 (P. falciparum) interaction inhibition | actives 0.2% (n = 360,000) | AlphaScreen AMA1-biotinylated RON2 peptide binding | Potency, µM (series often up to 58.2 µM), inactives show at the top dose activity change, negative = inhibition, most hits filed as inhibitors;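 also: 0% = vehicle wells and -100% = peptide control; nearly all actives have a fitted effect of over 45% in size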
#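 AMA1 (3D7) with his tag at 25 nM final met compounds first, then biotinylated RON2 peptide at 25 nM; detection used donor plus acceptor beads, 10 µg/mL apiece, read by AlphaScreen after 30 min at room temperature.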
# SARS PLP yeast – blocks SARS-CoV papain-like protease in a yeast assay | actives 0.19% (n = 330,000) | Potency, µM (top dose mostly 32.9 µM), for inactives: at the top dose activity, positive = growth rescue, usual class: activators | S. cerevisiae expressing SARS-CoV PLpro, growth rescue; calls by dose curve; also: 0% is about no effect; nearly all actives have a fitted effect of over 55% in size
# Pf growth 48h – P. falciparum growth inhibition at 48 hours (one generation); Potency, µM (doses to about 28.7 µM), for inactives: at the top dose activity change, negative = inhibition, actives largely listed as inhibitors; AID 504832; P. falciparum luciferase growth in erythrocytes, 48 h; actives 5.9% (n = 310,000); also: % is scaled to controls: 0 for no effect and ±100 for the full control effect
#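 Parasite viability was followed by luminescence of a genomically integrated firefly luciferase. Cultures held 0.1% parasitemia at 2% hematocrit (final), incubated under 5% CO2 at 37 C.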
# Starred values were filed as active, the others as inactive; ? = inconclusive; / = no result given; [ ] = another dose, or the depositor's remark. Unless noted, calls follow the shape of the dose curve; as a rule, active = well fitted curve in the direction sought with a large enough effect; inconclusive = small, poorly fitted or top-dose-only effect, or another doubt; inactive = no such curve, though single readings can be large; an effect the other way counts as inactive or inconclusive. Potency is read from the fitted curve at half-maximal effect.
SMILES,Pf growth 96h,AMA1 RON2 block,SARS PLP yeast,Pf growth 48h
Cc1ccc(Cn2c(=S)[nH]c3ccc(N4CCOCC4)cc3c2=O)o1,0%,-19%,2%,?
O=C(CN1C(=O)NC2(CCCc3ccccc32)C1=O)NCCc1ccc(F)cc1 (stereo not drawn),/,-4%,16%,/
COc1ccc(NC(=O)c2cc3c(Cl)nc4ccccc4c3s2)cc1OC,-2%,-5%,27%,2.1µM*
CCCCOC(=O)NS(=O)(=O)c1sc(CC(C)C)cc1-c1ccc(Cn2c(CC)nc3c(C)cc(C)nc32)cc1,?,/,9%,15µM*
CN(C)c1ccc(NC(=O)CSc2nc3ccccc3c(=O)n2C2CCCCC2)cc1,-12%,?,-7%,?
O=S(=O)(/C=C/c1ccccc1)Nc1ccc2c(c1)OCO2,-9%[5.75 µM],0%,4%,9%
CC(C)NC(=O)N1Cc2cc(C(=O)NC3CCCC3)nc(-c3cccc(-c4cccnc4)c3)c2[C@H]1CCO,/,4%,/,/
CN1CCS/C1=C/C=C1\SC(=S)N(CC(=O)O)C1=O,61%,-12%,0%,40%
CN(C)CCCNC(=O)c1ccc(-c2nc(-c3ccc(Cl)cc3)cs2)cc1,1.5µM*,7%,-9%,2.6µM*
Fc1ccc(Nc2nc(N3CCOCC3)nc(N3CCOCC3)n2)cc1Cl,13µM*,-14%,2%,?
COc1ccc(-c2nn(-c3ccccc3)cc2C(=O)NC(=S)Nc2cc(Cl)ccc2Cl)cc1,5.2µM*,3%,1%,2.9µM*
COc1ccc(C(=O)Cn2nnc(-c3ccccc3NC(=O)C3CCCCC3)n2)cc1,/,-3%,-3%,12µM*
Cc1ccc(NC(=O)c2ccc3nccnc3c2)c(C)c1,-24%,-9%,-2%,69%
O=C(Nc1cccc(F)c1)NC1CCN(Cc2ccccc2)CC1,11%,-12%,0%,?
C/C(=N/NC(=O)c1ccc(-c2ccccc2)cc1)c1cccc(O)c1,5.9µM*,72%,0%,5%
OC(CCN1CCCCC1)(c1ccccc1)C1C[C@@H]2C=C[C@H]1C2 (stereo partly drawn),?,-6%,/,?
c1cncc(-c2nc(NCCCN3CCOCC3)c3c4c(sc3n2)CCC4)c1,?,-7%,-2%,12µM*
CCN(CC)S(=O)(=O)c1ccc2oc(C(=O)NC3CC3)c(C)c2c1,?,-9%,-3%,-28%
C=CCNC(=O)C(C)N1c2cccc3cccc(c23)S1(=O)=O (stereo not drawn),53%,-6%,18%,-1%
Cc1ccccc1-c1nn2c(-c3ccccc3)nnc2s1,9.3µM*,-8%,-8%,?
CCN(c1ccccc1)S(=O)(=O)c1ccc(C(=O)N2CCN(c3ccccc3)CC2)cc1,/,-22%,11%,/
CCOC(=O)CNC(=O)N1CCCC(CNS(=O)(=O)c2cccs2)C1 (stereo not drawn),10µM*,-3%,-1%,9%
CC(C)CN(C(=O)CCCc1nc2ccccc2c(=O)[nH]1)c1c(N)n(Cc2ccccc2)c(=O)[nH]c1=O,-8%,3%,-3%,24%
CC(C)NC(=O)C1(O)c2ccccc2NC(=O)N1c1ccc(Cl)c(Cl)c1 (stereo not drawn),10µM*,-6%,0%,-10%
O=C(CSc1ncccn1)NCc1ccc2c(c1)OCO2,?,2%,0%,34%
SMILES,Pf growth 96h,AMA1 RON2 block,SARS PLP yeast,Pf growth 48h
O=C(NC1CCCC1)c1cc(COc2ccc3ncccc3c2)on1,-6%,-8%,1%,-20%
CCN(Cc1ccncc1)Cc1cn[nH]c1-c1cc(OC)c(OC)c(OC)c1,9.3µM*,7%,1%,?
CCN(Cc1ccccc1)C(c1cccc(C#N)c1)c1nnnn1C(C)(C)C (stereo not drawn),?,-3%,-11%,10µM*
Cc1ccc(OCc2nc(-c3cccnc3)no2)cc1C,0.41µM*,10%,-5%,19%
COc1cccc(CNC(=O)CNC(=S)N(Cc2ccccc2)Cc2ccccc2F)c1,1%,-4%,-4%,12µM*
Cc1onc(-c2ccccc2Cl)c1C(=O)OCc1cnc(Cl)s1,0%,33%,1%,0%
CC(NC(=O)c1cc2c(=O)n3ccccc3nc2n(CC2CCCO2)c1=N)c1ccccc1 (stereo not drawn),19%,-7%,1%,13µM*
COc1ccccc1-n1cc(C(=O)c2cc(Cl)ccc2O)cc(C#N)c1=O,?,0%,1%,?
CC1CCCCN1Cc1c(O)ccc2c(=O)c(-c3ccc(Cl)cc3Cl)coc12 (stereo not drawn),9%,-3%,-10%,?
COc1cccc(C2c3c(-c4ccccc4O)n[nH]c3C(=O)N2Cc2ccco2)c1 (stereo not drawn),-27%,65%,-1%,?
CC1=CC(C)(C)Nc2ccc(OC(=O)CN3C(=O)CCC3=O)cc21,/,-3%,1%,10µM*
CCCC(c1nnnn1CCOC)N1CCN(c2cccc(OC)c2)CC1 (stereo not drawn),9%,10%,0%,-30%
Cc1ccccc1[C@H](NC1c2ccccc2C=Cc2ccccc21)P(=O)(c1ccccc1)c1ccccc1,/,-16%,/,/
O=C(CSc1cn(CCNC(=O)c2cccs2)c2ccccc12)NCC1CCCO1 (stereo not drawn),-2%,-7%,-5%,-10%
CCCCn1c(N)c(N(CCOC)C(=O)Cn2c(=O)cnc3ccccc32)c(=O)[nH]c1=O,-23%,-10%,-3%,-18%
CCCCN(C(=O)/C=C/c1ccc(OCC(C)C)c(OCC)c1)c1c(N)n(CCC)c(=O)[nH]c1=O,?,-4%,2%,?
Cc1cccc(C)c1NC(=S)NC1CCCCC1,10µM*,-13%,-22%,-21%
CCOc1ccc(NC(=O)Cn2c(=O)n(CC3CCCO3)c(=O)c3ccccc32)cc1 (stereo not drawn),?,-4%,0%,-26%
CCOC(=O)c1[nH]c(C)c(C(=O)NC2CCCCC2)c1C,9.3µM*,-5%,6%,/
CCN1CCN(C(c2ccccn2)c2c(NC(=O)c3ccccc3)sc(C)c2C)CC1 (stereo not drawn),13µM*,1%,-6%,?
Cc1ccc2c(c1)C1CN(C)CCC1N2C(=S)NC(=O)c1ccc(Cl)cc1Cl (stereo not drawn),5.9µM*,75%,1%,?
CCOC(=O)c1cccc(NC(=O)CSc2nnc(-c3ccoc3C)n2CCOC)c1,1.2µM*,-2%,5%,0%
CCOC(=O)C1CCN(CC(=O)Nc2c(C(=O)OC)[nH]c3ccc(Cl)cc23)CC1,?,-2%,0%,13µM*
Cc1ccc(C(c2nnnn2CS(=O)(=O)c2ccc(C)cc2)N2CCCC2)cc1 (stereo not drawn),?,1%,0%,-2%
C=CCN(CC=C)C(=S)Nc1ccc2nsnc2c1,?,5%,-3%,8.3µM*
N#CC1=C2SCCN2C(=O)C(C#N)C12CCCCC2 (stereo not drawn),2.1µM*,-7%,-4%,-8%
